From the supplement of paper PMC4166925
± gives the standard deviation of the averaged measurements. Over roughly 33,000 sequences, “E-score (dimensionless, -0.5 to 0.5)” has its median near -0.046; the highest 2% begin near 0.36. The list comes from a sample in which the highest values are over-represented; it also holds similar and randomly drawn sequences.

Test system: T1, SpTbr T-box DNA-binding domain (GST fusion)
T1 sequence: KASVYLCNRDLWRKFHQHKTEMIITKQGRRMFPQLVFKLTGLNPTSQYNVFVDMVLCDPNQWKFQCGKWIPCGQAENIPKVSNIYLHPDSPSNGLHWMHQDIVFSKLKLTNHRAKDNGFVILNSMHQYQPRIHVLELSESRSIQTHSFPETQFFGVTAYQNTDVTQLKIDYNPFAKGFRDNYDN
Experiment: PBM E-score of 8-mer (E-score (dimensionless, -0.5 to 0.5)); Tbr is Tbrain of the sea star Patiria miniata (Pm) or the sea urchin Strongylocentrotus purpuratus (Sp); higher = stronger binding preference
Details: the construct has about 5 more residues each side
Summary of the method: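 GST-fused Tbr T-box DNA-binding domains (the whole T-box plus about five flanking residues) were expressed in BL21 E. coli at 20 °C and purified by glutathione affinity chromatography. Universal Agilent oligonucleotide arrays were made double-stranded by primer extension, incubated with 200 nM protein in PBS (pH 7.5), then scanned and quantified. Every ungapped 8-mer was scored from probe intensities. The Universal PBM Analysis Suite gave each word an enrichment E-score, averaged over duplicate arrays.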

Sequence	PBM E-score of 8-mer
GCAACACA	0.267 ± 0.014
GCAATACA	-0.0823 ± 0.031
ATCGACAC	0.389 ± 0.013
AGTAGCCC	-0.239 ± 0.026
AGGGCTGG	-0.253 ± 0.011
CCAACACA	0.299 ± 0.017
ACGAGGTA	-0.0678 ± 0.011
TATTCACA	0.423 ± 0.023
CGTTGGGC	-0.255 ± 0.022
AGCAAAAT	-0.0958 ± 0.067
GATCTCAA	0.0536 ± 0.028
AAGGGTAA	-0.088 ± 0.0016
GATCGGAC	-0.287 ± 0.013
ACCCTTGA	-0.0396 ± 0.029
ACACACCG	0.224 ± 0.013
CAACACCA	0.37255 ± 7.8e-05
CGTGAACA	0.3774 ± 0.003
AAGTGCCA	0.4045 ± 0.0038
AGTGAGAT	0.287 ± 0.033
GTGATCAA	0.144 ± 0.022
TACACATA	0.168 ± 0.022
TAATATTA	-0.13 ± 0.033
GGATGACC	0.103 ± 0.0083

Sequence	PBM E-score of 8-mer
CGATTTTA	-0.151 ± 0.033
AGACACTC	0.129 ± 0.029
GCCAGGCC	-0.217 ± 0.036
AACTGTGC	-0.0399 ± 0.045
AGTGTTAC	0.3741 ± 0.0036
GCTTGCTA	-0.156 ± 0.02
TGCAAGAA	-0.0626 ± 0.014
CAGGTGTA	0.358 ± 0.0037
ATTCGCAC	0.4705 ± 0.0024
ATCAGGTC	-0.171 ± 0.075
AACACATG	0.336 ± 0.046
CCTGTGAC	0.263 ± 0.011
ATGTGAGC	0.06995 ± 0.00026
ACACATCA	0.339 ± 0.0072
GCAGCCAC	0.126 ± 0.026
TCAGGCAA	-0.143 ± 0.02
CCACCACC	0.101 ± 0.038
CATAAGTC	-0.18 ± 0.0024
CACCTTCG	0.396 ± 0.017
AGATCCAT	-0.205 ± 0.039
GTGCTAAC	0.432 ± 0.012
ACTTGTAC	-0.109 ± 0.04
ATTAACAA	0.14 ± 0.023

Sequence	PBM E-score of 8-mer
CGTGCTCA	-0.0222 ± 0.013
AGGGAGCC	-0.14 ± 0.027
AACGTTTC	-0.191 ± 0.019
CAGGTCAA	-0.18 ± 0.073
ACACACCT	0.44741 ± 0.0002
ACTGACAA	0.165 ± 0.0096
CGCTAAAC	0.187 ± 0.1
TAGGGCGA	-0.00769 ± 0.086
ACAGTCCG	0.00019 ± 0.0047
AGCGCGAA	0.405 ± 0.019
GTCGCGAA	0.372 ± 0.025
AAACAGAT	-0.136 ± 0.01
AAGTGGGG	0.177 ± 0.0055
CATCGCGA	0.197 ± 0.0055
AACGCCTG	0.292 ± 0.006
AAGTGACC	0.233 ± 0.041
CGAAATCG	0.2456 ± 0.0015
TCCGTGAA	0.16 ± 0.012
ATTGTCAG	0.0298 ± 0.045
CAGAGATC	-0.204 ± 0.022
GTGCGAAC	0.4783 ± 0.00073
CTGTACCA	-0.0774 ± 0.055
GGTGCTAA	0.4658 ± 0.00059

Sequence	PBM E-score of 8-mer
GTGGAAAA	0.125 ± 0.036
GGTGATAA	0.37553 ± 0.00031
ATGCGTGA	0.374 ± 0.0053
CTGTCAAC	0.35 ± 0.023
ACTCAATC	-0.0092 ± 0.032
ATTCACAC	0.4807 ± 0.0029
CTGAGGAC	0.0509 ± 0.03
CCGCTAAC	0.16 ± 0.031
CTTCGCGA	0.285 ± 0.032
CTTACGCA	0.0993 ± 0.0077
AGTGTTGC	0.346 ± 0.0099
AGGCTGGG	-0.179 ± 0.012
ATCGCGAT	0.364 ± 0.011
CCGCTACC	0.162 ± 0.04
ATAGCACA	0.156 ± 0.06
AAGTGCTC	0.118 ± 0.051
AAGGTGGA	-0.0733 ± 0.085
CGTCGAGA	-0.0352 ± 0.014
GCTCACAC	0.448 ± 0.0095
GCACACAC	0.294 ± 0.035
